Experimental data published in PubChem BioAssay AID862 (The Scripps Research Institute Molecular Screening Center, 2007).
In all, about 190,000 compounds went through this assay and about 1,700 (0.89%) were called active. Only a selection was taken, and actives are over-represented in it overall. Values without a mark were called inactive.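 How the source made its calls: active means inhibition above the mean inhibition across all screened compounds plus 3 SD (cut at about 44% in these data); inactive means the rest.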

test: blockers of STAT3 transcriptional signaling – U3A cells, luciferase, luminescence, MLSCN library, primary screen (AID 862); conditions: IL-6 STAT3-luciferase reporter, at 5.5 µM, hits give high values, host cell line lacks STAT1;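 further: 0% = DMSO only wells and 100% = 100 µM nifuroxazide control wells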

| Structure (SMILES) | inhibition |
| --- | --- |
| O=C(Nc1ccc2c(c1)OCCO2)c1ccncc1 | -8.8% |
| Cc1cc(C)c2c(n1)sc1c(=O)n(-c3ccccc3)c(=O)[nH]c12 | 1.2% |
| Cc1cc(F)ccc1S(=O)(=O)Nc1ncnc2scc(-c3ccc(F)cc3)c12 | -1.8% |
| CCN(CCCNC(=O)CSc1cc(=O)n(C)c2cc(Cl)ccc12)Cc1ccccc1 | 5.2% |
| Cc1ccc(Cl)cc1NC(=O)C1CCN(S(C)(=O)=O)CC1 | -0.1% |
| CN(c1ccc2nc3ccccc3c(=O)n2n1)C1CCCCC1 | 105% (active) |
| COc1ccc(NS(=O)(=O)c2ccc(NC(=O)c3ccc(N(C)S(C)(=O)=O)cc3)cc2)cc1 | 60.1% (active) |
| Cc1ccc(S(=O)(=O)Nc2ccc3ncccc3c2)cc1 | 49.6% (active) |
| Cc1ccc(-n2c(SCC(=O)N/N=C/C=C/c3ccccc3[N+](=O)[O-])nc3ccccc3c2=O)cc1 | 1.3% |
| Cc1noc(C)c1/C=N/Nc1ccc2ccccc2n1 | -21.3% |
| O=C(O)c1ccccc1-c1ccccc1C(=O)NCc1cccnc1 | -4.3% |
| COC(=O)CCNC(=O)c1ccc2[nH]c(C)c(C)c2c1 | 11% |
| O=C1NC(=Nc2ccc(Cl)cc2)SC1Cc1cccc(Cl)c1Cl (stereo not given) | 0.2% |
| O=C(NCC1COc2ccccc2O1)C1(c2ccccc2)CCCC1 (stereo not given) | 9.6% |
| O=c1oc2ccccc2cc1-c1cn(-c2ccccc2)c(=S)[nH]1 | 108% (active) |
| COc1ccc(-c2csc(Nc3ccccn3)n2)cc1 | 51.5% (active) |
| CCN1CCCC1CNc1ncnc2c1[nH]c1ccc(F)cc12 (stereo not given) | -30.1% |
| COc1ccc(C)cc1NC(=O)NCc1ccccn1 | 15% |
| COc1cccc(/C=C/C(=O)Nc2ccc3c(c2)OCCO3)c1 | 30.9% |
| CSCCNCc1cn(-c2ccc(F)cc2F)nc1-c1ccccc1C | 0.4% |
| [O-][n+]1c2c(nn1-c1ccc(Cl)c(Cl)c1)-c1nonc1CC2 | 5.8% |
| O=C(CN1CCN(c2ccccn2)CC1)N1CCc2ccccc21 | 1.6% |
| Cc1ccc(Oc2ccc(N)cc2)cc1 | 0.4% |
| Fc1cccc2ncnc(OCc3ccccc3)c12 | 4.2% |
| CC(C)Oc1ccc(CCc2nnc(SCC(=O)O)n2-c2ccccc2)cc1 | 13.3% |
| COC(=O)CC1=NN(c2ccccc2)C(=O)C1 | 3.8% |
| COc1ccc(C2=NOC(COC(=O)c3ccc4ccccc4n3)C2)cc1 (stereo not given) | -2.7% |

| Structure (SMILES) | inhibition |
| --- | --- |
| CCOC(=O)CN/C=C(\C#N)c1ccc(F)cc1 | -0.6% |
| Cc1cccc(N(CC(=O)Nc2ccc(-c3nc4ccc(C)cc4s3)cc2)S(C)(=O)=O)c1 | 28% |
| CCCCCC(=O)Nc1ccc(-c2cn3cccnc3n2)cc1 | 11.1% |
| Cc1nc2ccccc2cc1OCc1ccc(F)cc1 | 73% (active) |
| O=C(CP(=O)(c1ccccc1)c1ccccc1)N1CCOCC1 | 6.3% |
| CCC(=O)c1ccc(OCC(O)Cn2nc(C)c(C(C)=O)c2C)cc1 (stereo not given) | 22.7% |
| Cc1ccc(C2CCN(C(=S)Nc3cccc(Cl)c3)C2)cc1 (stereo not given) | 0.7% |
| Cc1cccc2c(=O)n3c(nc12)CCCCC3 | 2.1% |
| CCOc1c(Cl)cc(/C=N/O)cc1OC | 1.3% |
| O=C(Oc1ccc(-c2nc(-c3ccccn3)no2)cc1)c1ccccc1 | 76.7% (active) |
| CCOc1ccc(N2C(=O)Nc3ccccc3C2(O)C(=O)NCc2ccco2)cc1 (stereo not given) | 4.6% |
| COc1cccc(-c2cc(C(=O)N/N=C/c3ccc(OC)c(COC(C)=O)c3)c3ccccc3n2)c1 | -6% |
| O=C(Nc1ccccc1F)c1ccc(Cn2cc(Br)cn2)cc1 | 14.9% |
| Cc1ccc(-c2nc3ccccc3[nH]2)cc1N | -19.1% |
| CCOC(=O)CNC(=O)CSc1ccc2nnc(-c3cccnc3)n2n1 | -10.3% |
| COc1ccc(C(=O)Nc2ccccc2C(=O)N/N=C/c2ccccc2OC)cc1 | 1.8% |
| COc1ccc(-n2ncc3c(N4CCc5ccccc54)ncnc32)cc1 | 2.3% |
| CCc1cc2c(SCC(=O)Nc3ncc(Cl)c(C)c3Cl)ncnc2s1 | -5.3% |
| CCOC(=O)CNC(=O)/C(=C\c1ccc(F)cc1)NC(=O)c1ccccc1 | 1.9% |
| O=C1CCCC(O)=C1N=Nc1ccc2ncsc2c1 | -0.2% |
| CCCC(c1nnnn1C(C)(C)C)N1CCN(Cc2ccccc2)CC1 (stereo not given) | -0.6% |
| CN(C)S(=O)(=O)c1ccc(NC(=O)COC(=O)c2n[nH]c3ccccc23)cc1 | 49.3% (active) |
| Cc1ccc(S(=O)(=O)NCc2csc(C)n2)c(C)c1 | -8.4% |
| COc1cccc(C(=O)Nc2ccc(NC(=O)c3ccco3)cn2)c1 | 12.2% |
| Cc1ccc(C(=O)Cc2nnc(C)s2)cc1 | -4.3% |
| Cc1nc(-c2ccc(NC(=O)c3cccs3)cc2)cs1 | 78.1% (active) |
| NC1=NC(=O)S/C1=C\c1ccc(O)cc1 | 3.3% |

| Structure (SMILES) | inhibition |
| --- | --- |
| COc1ccc2oc(-c3cccc(NC(=O)CSc4ccc(Cl)cc4)c3)nc2c1 | -4.6% |
| O=c1c2c(nc3cc(-c4cccc(Cl)c4)[nH]n13)CCCC2 | 65.7% (active) |
| COC(=O)CSc1ncnc2c1cnn2-c1ccc(C)cc1C | 23.1% |
| Cc1cc2nc(-c3ccc(NC(=O)c4cccnc4)cc3)oc2cc1C | 7.8% |
| COc1ccc2nc(Nc3nc4cc5c(cc4s3)OCCO5)sc2c1 | 10.2% |
| Cc1ccc(OCC(=O)Nc2ccc(S(=O)(=O)Nc3ccccn3)cc2)cc1 | 4.3% |
| CCc1c(C)nc2c(OC)cccc2c1Cl | 3.4% |
| O=C(CN1C2=NCCN2c2ccccc21)c1cccs1 | 0% |
| CN(C)C(CNC(=O)c1cccc(C#N)c1)c1ccco1 (stereo not given) | 5.3% |
| CN(C)CCOCCOc1ccc(Cl)c2ccccc12 | 9.5% |
| CC(C)(C)c1ccc(Oc2ccc(N)cc2)cc1 | 76.2% (active) |
| O=c1c2ccccc2nc2n1C(CSc1ccc(F)cc1)CN2 (stereo not given) | -2.2% |
| Cc1ccccc1NC(=O)CN1C(=O)N/C(=C\c2cccn2-c2cccc(C(=O)O)c2)C1=O | 6% |
| O=C(NC(Nc1nc2ccc([N+](=O)[O-])cc2s1)(C(F)(F)F)C(F)(F)F)c1ccccc1 | 92.4% (active) |
| Nc1ccc(Oc2ccc(Cl)cc2)cc1 | -0.6% |
| Cc1[nH]c2ccccc2c1C(=O)COC(=O)c1c(-c2ccccc2)noc1C | -1.9% |
| Cc1ccnc(NC(=O)c2ccoc2C)c1 | 10.5% |
| O=C(c1cc(=O)c2ccccc2o1)N1CCN(c2ccccc2)CC1 | 4.4% |
| CC(C)C(=O)Nc1ccc2c3c(cccc13)CC2 | 1.8% |
| CC(=O)c1sc(NC(=O)c2ccc(C)cc2)nc1C | 33.2% |
| COc1cc(NC(=O)CN(C)S(=O)(=O)c2ccc3nc(C)sc3c2)cc(OC)c1 | 0.9% |
| COc1ccc(C(=O)Nc2ccccc2C(=O)N/N=C/c2ccc(O)c(OC)c2)cc1 | 106% (active) |
| COc1cccc(/C=C/c2ccc3ccccc3n2)c1OC(C)=O | 89.8% (active) |
| Cc1csc(SCC(=O)Nc2sccc2C#N)n1 | 44.3% (active) |
| Cc1ccc(CN(Cc2cccnc2)C(=S)Nc2cccc(Cl)c2C)cc1 | 9.3% |
| O=C(Nc1nc2ccccc2s1)c1ccc2c(c1)OCO2 | 61.3% (active) |
| CCCCCCCCn1c2c(c(=N)c3c1CCC3)CCCC2 | 76.2% (active) |

| Structure (SMILES) | inhibition |
| --- | --- |
| O=C(CSc1nc2[nH]ncc2c(=O)n1-c1ccccc1)N1CCCc2ccccc21 | -21.2% |
| CN(C)CCNC(CC(=O)Nc1ccc(Cl)c(Cl)c1)C(=O)O (stereo not given) | 5.8% |
| COc1ccc(-c2nc(-c3ccccc3)no2)c(OC)c1 | 102% (active) |
| CC(=O)c1c(C)[nH]c(C(=O)Nc2cc(S(=O)(=O)N(C)C)ccc2C)c1C | 13.2% |
| COc1ccc(C(=O)Nc2ccc(-n3nncc3C(C)(C)C)cc2)cc1 | -0.3% |
| Cc1nc2cc(NC(=O)NC3CC3)ccc2n1C | 7.5% |
| O=C(O)CCc1nc2cc(Cl)ccc2n(Cc2ccccc2)c1=O | 2.8% |
| O=C(Nc1cccnc1)c1noc2c1CCCCC2 | 43.9% (active) |
| O=C(COC(=O)CCc1ccc(S(=O)(=O)N2CCOCC2)cc1)Nc1cccc(Cl)c1 | -7.6% |
| O=C(NCc1ccccc1Cl)C1CCN(S(=O)(=O)N2CCOCC2)CC1 | 2.3% |
| COc1cc(OC)cc(C(=O)Nc2ccc(S(=O)(=O)Nc3cc(C)on3)cc2)c1 | 20.2% |
| COc1ccc(-c2cn3cccnc3n2)cc1 | 10.6% |
| COc1ccccc1CNC(=O)c1ccc(SC)cc1OC | 11.4% |
| CN(Cc1cccnc1)C(=O)c1cc(COc2ccc3ncccc3c2)on1 | 79.1% (active) |
| O=c1c2ccccc2c(-c2ccccc2)nn1-c1ccccn1 | 4.6% |
| O=C(Nc1ccc(N2CCN(C(=O)c3cccs3)CC2)cc1)c1cccnc1Cl | 1.7% |
| CCc1cc(-c2n[nH]c(=S)n2CC(C)C)cs1 | 5% |
| Cc1ccc2nc(-c3ccncc3)cc(C(=O)Nc3ccc4c(c3)OCCO4)c2c1 | 26.4% |
| Cc1ccc(-n2cc3ccc([N+](=O)[O-])cc3n2)cc1 | 38.8% |
| CCC(C)NC(=O)c1c(N)n(/N=C/c2cccs2)c2nc3ccccc3nc12 (stereo not given) | 81.7% (active) |
| CN(CCc1ccccn1)C(=O)CCC1CCCN(Cc2ccccc2OC(F)F)C1 (stereo not given) | 4.3% |
| O=C(Nc1ccc2nccnc2c1)c1ccco1 | 14.3% |
| CSC(=S)N/N=C/c1c[nH]c2ccccc12 | -10.1% |
| O=S(=O)(Nc1ccccn1)c1ccc(Oc2ccccc2)cc1 | -1.5% |
